From PubChem BioAssay (Tox21)
Where “and” joins values, the source holds several entries; their conditions need not be identical. Identical values can stand only once. Results filed as inconclusive are left out. The source holds several records for some structures; these can differ, active in one and inactive in another. Calls of active or inactive are those of the source. Unless noted, calls come from the whole dose curve; as a rule, active = well fitted curve in the direction sought with a large enough effect in the repeat runs; inconclusive = weak or mixed curves; inactive = no such curve, though single readings can be large; an effect the other way counts as inactive or inconclusive.

How the values were obtained:
[1] = A CellTox Green Cytotoxicity Assay to monitor cytotoxicity in HepG2 cells - 8 hour (AID 1224890); note: nearly all actives have a fitted effect of over 45% in size
Procedure, shortened: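 Real-time, homogeneous cytotoxicity readout: dead-cell DNA staining by CellTox Green in HepG2 monolayers, fluorescence measured at timed intervals up to 40 h of continuous compound exposure.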

[2] = qHTS assay to identify small molecule antagonists of the estrogen receptor alpha (ER-alpha) signaling pathway using the BG1 cell line in the presence of 0.1 nM 17-beta-estradiol - cell viability counter screen (AID 1259241); note: nearly all actives have a fitted effect of over 40% in size
Procedure, shortened: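 Cytotoxicity counter-screen: live-cell protease activity measured by fluorescence (30 min reagent step) in the same wells. Cells were VM7Luc4E2 with endogenous ER-alpha and ERE-driven luciferase, treated 22 hr at 37C alongside 0.1 nM 17beta-estradiol final.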

[3] = qHTS assay to identify small molecule antagonists of the androgen receptor (AR) signaling pathway using the MDA cell line in the presence of 0.5 nM R1881 - cell viability counter screen (AID 1259242); note: nearly all actives have a fitted effect of over 45% in size
Procedure, shortened: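 Cytotoxicity toward MDA-kb2 cells is measured by CellTiter-Fluor live-cell protease fluorescence after 16 hr compound exposure at 37C in the presence of 0.5 nM R1881 stimulator.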

[4] = molecular target: Androgen receptor (Homo sapiens) (UniProt P10275); assay: qHTS assay to identify small molecule antagonists of the androgen receptor (AR) signaling pathway using the MDA cell line in the presence of 0.5 nM R1881 (AID 1259243); note: nearly all actives have a fitted effect of over 50% in size; note: potency is the fitted concentration of half-maximal effect
Procedure, shortened: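 Steps: seed MDA-kb2 cells, incubate 5 hr at 37C; pin-transfer compounds in DMSO; add R1881 to 0.5 nM final; incubate 16 hr; add ONE-Glo, wait 30 min at room temperature; read luminescence.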

[5] = molecular target: Estrogen receptor (Homo sapiens) (UniProt P03372); assay: qHTS assay to identify small molecule antagonists of the estrogen receptor alpha (ER-alpha) signaling pathway using the BG1 cell line in the presence of 0.1 nM 17-beta-estradiol (AID 1259244); note: nearly all actives have a fitted effect of over 50% in size
Procedure, shortened: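 After 5 days in hormone-depleted medium (charcoal-stripped serum, no phenol red), VM7Luc4E2 cells were seeded, incubated 24 h, then co-treated with compound and 0.1 nM (final) estradiol for 22 h before luminescence detection.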

[6] = qHTS assay to identify small molecule phospholipidosis (PLD) inducers (AID 1259344; active = well fitted curve in the direction sought with a large enough effect; an effect the other way counts as inactive or inconclusive)
Procedure, shortened: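 Quantitative HTS in HepG2: compound plus LipidTOX Red dye for 24 h, paraformaldehyde fixation with Hoechst 33342, widefield high-content imaging; amiodarone as positive and DMSO as negative control.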

[7] = qHTS assay to identify small molecule HDAC inhibitors - cell viability counter screen (AID 1259365); note: series mostly up to about 92 µM; nearly all actives have a fitted effect of over 50% in size
Procedure, shortened: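 CellTiter-Glo luminescence (30 min, room temperature) reported viability after a 2 h compound exposure at 37 C. Cells: wild-type HCT-116, 1,500 per well, seeded the night before.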

[8] = qHTS assay to identify small molecule antagonists of the sonic hedgehog signaling (Shh) pathway - cell viability counter screen (AID 1259367); note: nearly all actives have a fitted effect of over 55% in size
Procedure, shortened: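 Seed 3T3 Gli1-Luc cells at 2,000 per well; incubate 4 hr; add compound in DMSO, then conditioned medium; incubate at 37C with 5% CO2; add CellTiter-Fluor after 23 hr; read fluorescence 1 hr later.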

[9] = qHTS assay to identify small molecule antagonists of the sonic hedgehog signaling (Shh) pathway (AID 1259369; calls by dose curve; note: nearly all actives have a fitted effect of over 45% in size; note: potency is the fitted concentration of half-maximal effect)
Procedure, shortened: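 Inhibition of Shh signalling is measured as reduced Gli1-response-element firefly luciferase output in an NIH/3T3-derived stable reporter clone stimulated with conditioned medium for 24hr.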

[10] = qHTS assay to identify small molecule agonists of the androgen receptor (AR) signaling pathway in the presence of an antagonist - cell viability counter screen (AID 1259379);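 note: MDA-kb2 human breast cancer cells carrying an MMTV luciferase reporter; series mostly up to about 92 µM; nearly all actives have a fitted effect of over 25% in size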
Procedure, shortened: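 Fluorescence from CellTiter-Fluor, added after 15 hr and read 1 hr later, gave cell viability. Cells were MDA-kb2 exposed to compounds (15 concentrations) in the presence of 3.0uM nilutamide at 37C, 0% CO2.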

[11] = qHTS assay to identify small molecule agonists of the estrogen receptor beta (ER-beta) signaling pathway - cell viability counter screen (AID 1259380); note: nearly all actives have a fitted effect of over 30% in size
Procedure, shortened: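 Same-well viability counter screen. Cells: ER-beta-UAS-bla HEK293T, plated 6 hr before compound, in 2% charcoal-stripped FBS. Compound exposure 16 hr, 37C; viability by CellTiter-Glo luminescence after 30 min at room temperature.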

[12] = molecular target: Androgen receptor (Homo sapiens) (UniProt P10275); assay: qHTS assay to identify small molecule agonists of the androgen receptor (AR) signaling pathway in the presence of an antagonist (AID 1259381; calls by dose curve; note: nearly all actives have a fitted effect of over 15% in size; note: potency is the fitted concentration of half-maximal effect)
Procedure, shortened: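 Cells are MDA-kb2 (human breast carcinoma, MMTV-luc, AR/GR responsive). Nilutamide is present at 3.0uM final throughout; compounds are added at 15 concentrations and incubated 16hr at 37C before ONE-Glo luminescence detection.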

[13] = molecular target: Estrogen receptor (Homo sapiens) (UniProt P03372); assay: qHTS assay to identify small molecule agonists of the estrogen receptor alpha (ER-alpha) signaling pathway in the presence of an antagonist (AID 1259383; calls by dose curve; note: nearly all actives have a fitted effect of over 15% in size; note: potency is the fitted concentration of half-maximal effect; for activation: top concentration of the series differs between compounds)
Procedure, shortened: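 Cells are hormone-deprived for 5 days (charcoal-stripped FBS, no phenol red), plated for 24hr, spiked with 10.0nM ICI-182,780, then dosed at 15 concentrations. After 22hr at 37C, ONE-Glo luminescence reports ERE-luciferase activity.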

[14] = qHTS assay to identify small molecule HDAC inhibitors (AID 1259364); note: top concentration of the series differs between compounds; nearly all actives have a fitted effect of over 45% in size
Procedure, shortened: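 Homogeneous cell-based luminescent assay of endogenous class I/II HDAC activity; HCT-116 cells, 2 h compound exposure, 30 min HDAC-Glo development at RT.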

[15] = qHTS assay to identify small molecule agonists of the sonic hedgehog signaling (Shh) pathway - cell viability counter screen (AID 1259366); note: nearly all actives have a fitted effect of over 50% in size
Procedure, shortened: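 Cytotoxicity counter screen: CellTiter-Fluor reagent added after 23 h compound exposure, then 1 h at 37C and fluorescence read. Cells were 3T3 Gli1-Luc, seeded 2,000 per well and dosed 4 h post-plating.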

[16] = qHTS assay to identify small molecule agonists of the sonic hedgehog signaling (Shh) pathway (AID 1259368; calls by dose curve;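 note: NIH/3T3-derived 3T3Gli1-Luc cells carrying a stable Gli1-driven firefly luciferase reporter; series mostly up to about 92 µM; nearly all actives have a fitted effect of over 15% in size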)
Procedure, shortened: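 Steps: seed 3T3 Gli1-Luc cells, incubate 4 hr at 37 C, pin-transfer compounds in DMSO alongside a positive control, incubate 24 hr, add luciferase detection reagent, wait 30 min at room temperature, read luminescence.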

[17] = molecular target: Estrogen receptor beta (Homo sapiens) (UniProt Q92731); assay: qHTS assay to identify small molecule agonists of the estrogen receptor beta (ER-beta) signaling pathway (AID 1259377; active = well fitted activation curve with a large enough effect in the signal ratio in the repeat runs, not every such curve was filed as active; the % refers to the signal ratio)
Procedure, shortened: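 Ratiometric beta-lactamase FRET read-out came after 2 h substrate loading at room temperature. It followed 16 h compound treatment at 37C of GripTite HEK293T cells carrying a UAS-bla reporter, plated in 2% charcoal-stripped FBS medium.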

[18] = qHTS assay to identify small molecule antagonists of the estrogen receptor beta (ER-beta) signaling pathway - cell viability counter screen (AID 1259382); note: series mostly up to about 92 µM; nearly all actives have a fitted effect of over 55% in size
Procedure, shortened: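 Following a 6 hr plating period, HEK293T cells carrying a UAS-driven beta-lactamase reporter under ER-beta control received compounds and 1nM E2 (final). After 16 hr at 37C and 2 hr substrate loading, CellTiter-Glo luminescence indicated viability.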

[19] = qHTS assay to identify small molecule agonists or antagonists of the thyroid stimulating hormone receptor (TSHR) signaling pathway - wild type cell line counter screen (AID 1259384; calls by dose curve)
Procedure, shortened: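 Wild-type Hek293 cells, 800/well, 18 h at 37C, then compound with Ro20-1724 for 30 min RT. cAMP by HTRF (cAMP-d2/anti-cAMP cryptate), 1 h RT, fluorescence read. 15 concentrations, triplicates.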

[20] = molecular target: Estrogen receptor beta (Homo sapiens) (UniProt Q92731); assay: qHTS assay to identify small molecule antagonists of the estrogen receptor beta (ER-beta) signaling pathway (AID 1259378; active = well fitted inhibition curve with a large enough effect in the signal ratio in the repeat runs, not every such curve was filed as active; the % refers to the signal ratio)
Procedure, shortened: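 ER-beta-UAS-bla HEK293T cells in 2% charcoal-stripped FBS medium treated with compound plus 1nM final 17-beta-estradiol for 16 hr at 37C. Beta-lactamase reporter read by FRET substrate fluorescence after 2 hours at room temperature.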
% is set by controls: 0 for no effect and ±100 for the full control effect.

Androgen receptor (Homo sapiens), sequence (P10275 whole entry, looked up): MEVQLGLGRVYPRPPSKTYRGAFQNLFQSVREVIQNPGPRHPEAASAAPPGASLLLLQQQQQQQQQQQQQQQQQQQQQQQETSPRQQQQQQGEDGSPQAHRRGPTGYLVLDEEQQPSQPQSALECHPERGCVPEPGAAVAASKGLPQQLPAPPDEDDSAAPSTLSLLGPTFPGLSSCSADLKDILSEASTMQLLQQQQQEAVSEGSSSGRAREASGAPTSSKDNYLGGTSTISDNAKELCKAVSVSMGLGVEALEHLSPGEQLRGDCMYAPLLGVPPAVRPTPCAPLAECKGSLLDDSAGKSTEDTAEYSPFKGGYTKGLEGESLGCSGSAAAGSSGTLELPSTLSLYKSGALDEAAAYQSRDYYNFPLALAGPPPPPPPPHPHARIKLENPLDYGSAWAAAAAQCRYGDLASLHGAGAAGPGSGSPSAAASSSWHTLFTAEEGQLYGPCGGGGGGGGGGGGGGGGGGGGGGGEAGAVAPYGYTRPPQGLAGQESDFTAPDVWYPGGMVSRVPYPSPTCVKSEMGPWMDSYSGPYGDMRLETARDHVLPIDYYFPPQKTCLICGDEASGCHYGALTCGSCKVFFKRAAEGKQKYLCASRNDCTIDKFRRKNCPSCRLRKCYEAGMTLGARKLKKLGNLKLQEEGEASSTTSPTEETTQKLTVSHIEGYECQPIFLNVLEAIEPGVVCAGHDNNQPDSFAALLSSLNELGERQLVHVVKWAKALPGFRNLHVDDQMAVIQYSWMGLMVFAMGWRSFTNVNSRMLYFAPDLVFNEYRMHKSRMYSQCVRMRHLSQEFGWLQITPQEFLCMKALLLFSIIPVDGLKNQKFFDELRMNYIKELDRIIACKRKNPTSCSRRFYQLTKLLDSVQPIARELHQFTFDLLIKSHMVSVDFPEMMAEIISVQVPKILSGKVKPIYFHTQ
Estrogen receptor beta (Homo sapiens), sequence (Q92731 whole entry, looked up): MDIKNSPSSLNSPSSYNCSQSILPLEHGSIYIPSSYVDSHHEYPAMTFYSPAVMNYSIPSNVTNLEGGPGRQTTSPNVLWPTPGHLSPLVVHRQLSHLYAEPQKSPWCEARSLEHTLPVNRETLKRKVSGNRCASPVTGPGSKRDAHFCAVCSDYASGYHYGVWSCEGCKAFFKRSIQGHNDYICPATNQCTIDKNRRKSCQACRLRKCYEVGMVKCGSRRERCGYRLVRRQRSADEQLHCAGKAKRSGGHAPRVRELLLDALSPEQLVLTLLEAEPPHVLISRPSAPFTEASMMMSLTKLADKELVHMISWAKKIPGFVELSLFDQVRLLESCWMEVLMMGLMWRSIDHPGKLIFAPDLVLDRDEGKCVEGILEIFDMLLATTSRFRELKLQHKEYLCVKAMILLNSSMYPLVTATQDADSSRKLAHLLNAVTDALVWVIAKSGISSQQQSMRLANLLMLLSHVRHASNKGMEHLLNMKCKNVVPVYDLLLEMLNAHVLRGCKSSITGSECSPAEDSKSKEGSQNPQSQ
Estrogen receptor (Homo sapiens), sequence (P03372 whole entry, looked up): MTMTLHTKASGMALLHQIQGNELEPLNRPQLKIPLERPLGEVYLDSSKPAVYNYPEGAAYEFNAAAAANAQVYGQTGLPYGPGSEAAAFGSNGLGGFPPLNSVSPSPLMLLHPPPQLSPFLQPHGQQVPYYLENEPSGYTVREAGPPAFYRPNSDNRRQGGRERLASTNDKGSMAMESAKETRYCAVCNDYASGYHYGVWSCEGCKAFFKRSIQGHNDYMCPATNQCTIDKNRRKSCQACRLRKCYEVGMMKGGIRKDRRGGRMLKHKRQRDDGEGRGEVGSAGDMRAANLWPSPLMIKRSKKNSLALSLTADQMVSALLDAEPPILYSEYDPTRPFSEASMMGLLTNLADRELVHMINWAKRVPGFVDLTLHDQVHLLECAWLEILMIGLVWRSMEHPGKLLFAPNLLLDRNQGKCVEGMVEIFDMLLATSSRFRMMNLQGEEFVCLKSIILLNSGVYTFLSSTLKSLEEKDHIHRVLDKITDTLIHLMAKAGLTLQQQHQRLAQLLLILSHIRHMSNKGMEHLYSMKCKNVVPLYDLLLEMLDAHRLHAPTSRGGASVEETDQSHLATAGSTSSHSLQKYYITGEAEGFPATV

O=c1cc(-c2ccccc2)oc2ccccc12
inactive and 4.3 µM (active): Potency [12]
active: Potency [4] 7.7 µM and 3.83 µM | Potency [9] 15.3 µM | Potency [13] 2.73 µM and 4.06 µM
inactive: Potency [1] | outcome [2] | Potency [3] | outcome [5] | PLD induction [6] -2.02% [at 3.15 µM] | outcome [7] | Potency [8] | Potency [10] | Potency [11]

CCSC(=O)N(CC(C)C)CC(C)C
inactive: Potency [1] | outcome [2] | Potency [3] | Potency [4] | outcome [5] | Potency [14] | outcome [7] | Potency [15] | Potency [8] | outcome [16] | Potency [9] | outcome [17] | Potency [10] | Potency [11] | Potency [12] | Potency [18] | Potency [13] | outcome [19]

Cc1cnc(NS(=O)(=O)c2ccc(N)cc2)nc1
inactive: Potency [1] | outcome [2] | Potency [3] | Potency [4] | outcome [5] | Potency [14] | outcome [7] | Potency [15] | Potency [8] | outcome [16] | Potency [9] | outcome [17] | outcome [20] | Potency [10] | Potency [11] | Potency [12] | Potency [18] | Potency [13] | outcome [19]

O=S(O)CO
inactive: Potency [1] | outcome [2] | Potency [3] | Potency [4] | outcome [5] | Potency [6] | Potency [14] | outcome [7] | Potency [8] | outcome [16] | outcome [20] | Potency [10] | Potency [11] | Potency [12] | Potency [18] | Potency [13] | outcome [19]

CN1N=C(C(N)=O)CCC1=O
inactive: Potency [1] | outcome [2] | Potency [3] | Potency [4] | outcome [5] | Potency [14] | outcome [7] | Potency [15] | Potency [8] | outcome [16] | Potency [10] | Potency [11] | Potency [12] | Potency [18] | Potency [13] | outcome [19]

CC(=O)Nc1ccc(S(N)(=O)=O)cc1
inactive: Potency [1] | outcome [2] | Potency [3] | Potency [4] | outcome [5] | Potency [14] | outcome [7] | Potency [15] | Potency [8] | outcome [16] | Potency [9] | outcome [17] | outcome [20] | Potency [10] | Potency [11] | Potency [12] | Potency [18] | Potency [13] | outcome [19]

NC(=O)COCCN1CCN(C(c2ccccc2)c2ccc(Cl)cc2)CC1 (centres undefined)
inactive: Potency [1] | outcome [2] | Potency [3] | Potency [4] | outcome [5] | PLD induction [6] -1.34% [at 1.53 µM] | Potency [14] | outcome [7] | Potency [15] | Potency [8] | outcome [16] | Potency [10] | Potency [11] | Potency [12] | Potency [18] | Potency [13] | outcome [19]
